Experimental data: PubChem BioAssay AID720650 (Broad Institute, 2013)
Calls of active or inactive are those of the source. No rule for the calls is given here.

Experiment: Biochemical counterscreen for C difficile toxins, absence of UDPG, inhibitor dose response (AID 720650)
Conditions: series mostly up to 19.5 µM; activity change, negative = inhibition: at the top concentration

Row | SMILES | activity change, negative = inhibition | AC50
1 | CCOc1ccccc1NC(=O)CCNS(=O)(=O)c1cccc2nonc12 | -10.8% (inactive) | –
2 | CCOc1cc(/C=N\n2nnnc2N)ccc1O | -0.253% (inactive) | –
3 | CC[n+]1ccc(/C=C/c2ccc(N(C)C)cc2)c2ccccc21 | – | 11.7 µM (active)
4 | COCC(=O)N1CC[C@H]2[C@@H]1c1cc(-c3ccc(OC)cc3)ccc1N(C)[C@H]2CO | – | 7.62 µM (active)
5 | Cc1cccc(-c2n[nH]c(=S)n2/N=C/C=C/c2ccco2)c1 | -2.11% (inactive) | –
6 | CC1(C)OC2C(O1)[C@@H](CO)O[C@H]2n1cnc2c(N)ncnc21 (stereo partly drawn) | 0.905% (inactive) | –
7 | Cc1ccc(/C=C(\C#N)C(=O)Nc2ccccn2)o1 | -11.4% (inactive) | –
8 | Cc1c(CNC(=O)c2c([N+](=O)[O-])cnn2C)cnn1C | -1.66% (inactive) | –
9 | COc1ccc2cc3c(nc2c1)OCC3 | -17.2% (inactive) | –
10 | CCc1ccc2oc(-c3cc(N)ccc3Cl)nc2c1 | -14.5% (inactive) | –
11 | N/C(=N\N=C\c1ccc(O)cc1)c1nonc1N | – | 5.49 µM (active)
12 | S=C(NCCc1ccccc1)Nc1ncccn1 | -8.54% (inactive) | –
13 | Cc1cccc(CN2CCN(c3ncccn3)CC2)c1 | 4.85% (inactive) | –
14 | COC(=O)C1=C(c2ccc(F)cc2OCc2ccccc2)C[C@@H]2CC[C@H]1N2C(=O)NCCOc1ccccc1 | 6.43% (inactive) | –
15 | O=C(NCc1cccnc1)c1cc(C2CCCCN2S(=O)(=O)c2cccc3cccnc23)on1 (stereo not drawn) | -13.3% (inactive) | –
16 | CNC(=O)C1CCN(S(=O)(=O)c2c(C)noc2/C=C/c2ccc(OC)cc2)CC1 | -12.1% (inactive) | –
17 | Cc1ccc(S(=O)(=O)Nc2cccnc2Oc2ccc(Cl)cc2)cc1 | -12.2% (inactive) | –
18 | CCOc1ccccc1/C=C/c1onc(C)c1S(=O)(=O)N1CCC(C(=O)N2CCCCCC2)CC1 | -16.1% (inactive) | –
19 | O=C(CN1C(=O)NC2(CCCc3ccccc32)C1=O)NCc1cccs1 (stereo not drawn) | 12.2% (inactive) | –

Row | SMILES | activity change, negative = inhibition | AC50
20 | CC(=O)N/C(=C\c1ccccc1)C(=O)Nc1ccc(O)cc1 | – | 17 µM (active)
21 | COc1ccc(/C=C\c2onc(C)c2S(=O)(=O)N2CCC(C(=O)NCCC(C)C)CC2)cc1 | -18.3% (inactive) | –
22 | COc1cc2[nH]c(=S)n(Cc3cccs3)c(=O)c2cc1OC | -10.4% (inactive) | –
23 | CC1(C)Cc2nc(Cl)c(C#N)cc2CO1 | – | > 39 µM (inactive)
24 | C=CCNc1n[nH]c(=S)s1 | – | > 39 µM (inactive)
25 | O=c1[nH]nc(-c2cc(-c3ccccc3)nc3ccccc23)o1 | -13.7% (inactive) | –
26 | CNC(=O)C[C@H]1CC[C@@H]2[C@H](COc3ccc(NC(=O)c4ccc(OC)cc4)cc3C(=O)N2C)O1 | – | > 39 µM (inactive)
27 | NS(=O)(=O)c1cccc(NC(=O)c2ccc(NS(=O)(=O)c3cccc([N+](=O)[O-])c3)cc2)c1 | 20.8% (inactive) | –
28 | O=C(O)c1ccc(-n2nnc3ccccc32)c([N+](=O)[O-])c1 | 11.4% (inactive) | –
29 | COCC#Cc1ccc2c(c1)O[C@H](CN(C)C(=O)CC1CC1)[C@@H](C)CN([C@H](C)CO)S2(=O)=O | -2.37% (inactive) | –
30 | CCOc1ccc(C(CC(=O)O)NC(=O)C23CC4CC(CC(C4)C2)C3)cc1OC (stereo not drawn) | -6.53% (inactive) | –
31 | Cn1c(SCc2nnc(-c3ccccc3)o2)nc2ccccc21 | -14.5% (inactive) | –
32 | Cc1ccc(C(=O)OCC(=O)c2cc(C)n(CC3CCCO3)c2C)cc1 (stereo not drawn) | 13.3% (inactive) | –
33 | O=C(Cc1coc2cc(O)ccc12)NNC(=O)c1cccs1 | – | > 39 µM (inactive)
34 | CCOc1ccccc1/C=C/c1onc(C)c1S(=O)(=O)N1CCC(C(=O)NC(C)(C)C)CC1 | -3.36% (inactive) | –
35 | Cc1cc(C)nc(NC(N)=NCCc2ccccc2)n1 | – | > 39 µM (inactive)
36 | CCn1c(=S)[nH]c2c(=O)n(C)c(=O)n(C)c21 | – | 13.2 µM (active)
37 | Nc1ccc2c(c1)[nH]c(=O)c1cc(N)ccc12 | – | 13 µM (active)
38 | CCCCc1[nH]c(=O)c(C#N)c2c1CCCC2 | -12.9% (inactive) | –
